High-throughput results (PubChem BioAssay)
eIF4E-4G inh = blocks eIF4E binding to eIF4G | P63073+Q04637 | TR-FRET eIF4E-eIF4GI(517-606) binding, 2 h | inhibition, % at 21.7 µM | actives 0.37% (n = 220,000);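 active means inhibition above about 30%, limit read from the data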;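 further: 0% = full FRET control wells and 100% = background wells lacking eIF4GI fragment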
eIF4H FP inh = inhibitors of RNA binding by human eIF4H; eIF4H fluorescence polarization binding assay; inhibition, % at 35 µM; actives 0.94% (n = 290,000); AID 2012;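 further: calls also rest on retests at 20 µM and on dose response follow-up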
PABP polyA inh = blocks human PABP binding to poly(A) RNA; P11940; fluorescence polarization; inhibition, % at 35 µM; actives 1% (n = 290,000); AID 2014;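 further: calls also rest on retests at 20 µM and on dose response follow-up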
PABP1 MLLE inh = blocks PAM2 peptide binding to the PABP1 MLLE domain. actives 0.36% (n = 360,000). inhibition, % at 20 µM. AID 588489. GST-MLLE / FITC-PAM2 fluorescence polarization. P11940; in the data active means inhibition above about 35%, passing the limit was not always enough;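 further: plate controls were DMSO wells with GST-MLLE for no effect and wells lacking GST-MLLE protein for full effect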
PERK inhibitor = inhibitors of human PERK kinase. Q9NZJ5. CHO PERK-DD fusion, SEAP luminescence translation reporter. inhibition, % at 5.6 µM. actives 0.17% (n = 220,000). AID 1416;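 active means inhibition above the mean inhibition of all tested compounds plus 3 SD, set separately per screening campaign, cut at about 2.9% in these data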;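 further: PERK kinase domain activated by AP20187 dimerizer at 100 nM; 0% = DMSO with dimerizer and 100% = rapamycin at 8.4 µM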
* = called active by the depositor; ? = inconclusive; nt = not tested or not shown; ! = not active in a repeat. A selection: hits, their analogues and other compounds. The true share with any hit is near 1.6%. Unless noted, how the calls were made is not given here.

SMILES | eIF4E-4G inh | eIF4H FP inh | PABP polyA inh | PABP1 MLLE inh | PERK inhibitor
C=C1N2CCC(CC2)C1(O)c1ccc(C)cc1 (centres undefined) | -1 | -6 | -6 | -9 | 1
CN1CC[C@]23c4c5ccc(O)c4OC2[C@H](O)C=CC3[C@H]1C5 (some centres undefined) | nt | nt | nt | 0 | nt
COc1ccc(/C=C2/C(=O)NC(=O)N(C3CCCCC3)C2=O)cc1CSc1ccccn1 | -1 | 9 | 15 | nt | 0
CCOC(=O)/C(CCCN(CC)CC)=N\O | 5 | 5 | 56* | -123 | 0
CC(=O)c1c(O)n(-c2cccc(Cl)c2)c(=O)[nH]c1=O (tested in a mixture with another compound) | -3 | 112* | 60* | -57 | 1
O=Cc1cn(CCCOc2ccccc2)c2ccccc12 | 5 | ? | 58* | -14 | 0
C=CCN1C(=O)/C(=C/c2cccs2)C(=O)NC1=S | 16 | 67 | 15* | 35 | 0
COc1ccc(N2C(=O)/C(=C/C=C/c3ccccc3[N+](=O)[O-])C(=O)NC2=S)cc1 | 36* | 36 | -11 | nt | 0
COc1ccc(CN2Cc3cc(-c4ccc(OC)cc4)ccc3-n3nncc3C2)cc1 | nt | nt | nt | 12 | nt
O=c1[nH]c(O)c(/C=C2\C=Nc3ccc(OCc4ccccc4)cc32)c(=O)[nH]1 | nt | ? | ? | 90 | nt
O=C1NC(=S)N(Cc2ccco2)C(=O)/C1=C\c1cccs1 | 70* | 74 | 2 | nt | 1
O=C1NC(=O)C(CCc2ccncc2)(CCc2ccncc2)C(=O)N1Cc1ccccc1 | 87* | 1 | -3 | 4 | 0
C[N+](C)(N)CCOC(=O)C(O)(c1ccccc1)C1CCCCC1 (centres undefined) | nt | nt | nt | -7 | nt
COc1ccc(N2C(=O)NC(=O)/C(=C\c3ccc([N+](=O)[O-])s3)C2=O)cc1 | 5 | 46 | 2 | 5 | 0
COc1ccc(CCN)cc1O | nt | nt | nt | -10 | nt
c1ccc(P(c2ccccn2)c2ccccn2)cc1 | 0 | 0 | 10 | 44* | 1
C[C@]12CCC3C(CC[C@H]4C[C@H](O)[C@H](O)C[C@]34C)C1CC[C@@H]2O (some centres undefined) | nt | nt | nt | 1 | nt
O=c1[nH]c(=O)n(Cc2ccccc2)c(O)c1C=NCCCO | -13 | 54* | 52* | -96 | 0
CCN1CCN(Cc2cccnc2)CC1 | nt | 4 | 13 | -2 | nt
